A short description of the first assay: qHTS profiling of the MIPE4 collection as inhibitors of Plasmodium falciparum (DD2) proliferation (AID 743345). The settings on record: P. falciparum Dd2 in erythrocytes, SYBR Green DNA, 72 h; at 28.5 µM (top of the series) unless noted. The gist of the method:
(§1)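 Erythrocytes infected with P. falciparum (0.3% parasitemia, 2.5% hematocrit) incubated with compounds 72 h at 37 C, 5% CO2. Lysis with saponin/Triton buffer containing SYBR Green I, overnight at room temperature in the dark; DNA fluorescence (485/535 nm) normalised to 0.29 uM artemisinin and DMSO.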
(In qHTS, concentration-response curves come from the screen itself.)
As to `O=[N+]([O-])c1ccc(Nc2ccccc2-c2ccccc2)c2nonc12`, the parasite growth remaining, % of DMSO control (lower = more inhibition) was 83.4%.
Consider `CCC(=C(CC)c1ccc(O)cc1)c1ccc(O)cc1`, for which the parasite growth remaining, % of DMSO control (lower = more inhibition) amounted to 96.4%.
On to `C=C1c2cccc(O)c2C(O)=C2C(=O)[C@@]3(O)C(O)=C(C(N)=O)C(=O)[C@@H](N(C)C)[C@@H]3[C@@H](O)[C@H]12`, for which the parasite growth remaining, % of DMSO control (lower = more inhibition) amounted to 36.4%.
For `CC(=O)NCCC(=O)N[C@@H](CCC(N)=O)C(=O)N[C@@H](CO)C(=O)N[C@@H](CCC(N)=O)C(=O)N[C@@H](CCC(N)=O)C(=O)N[C@H](C(=O)N[C@@H](Cc1ccccc1)C(=O)N[C@]1(C)CCCCCCC=CCCC[C@@](C)(C(=O)N[C@@H](CCC(N)=O)C(=O)N[C@@H](CC(N)=O)C(N)=O)NC(=O)[C@H](CC(C)C)NC(=O)[C@H](CC(C)C)NC(=O)[C@@H](CCCNC(=N)N)NC(=O)[C@H](Cc2c[nH]c3ccccc23)NC(=O)[C@H](CC(C)C)NC(=O)[C@H](CC(N)=O)NC1=O)[C@H](C)O`, the parasite growth remaining, % of DMSO control (lower = more inhibition) came out at 41.2%.
Still for that read-out and setting: next, `Cc1ccc2c(c1)c1c(n2CCc2ccc(C)nc2)CCN(C)C1`: 55.3%; `CCCCC[C@H](O)C=C[C@H]1[C@H](O)CC(=O)[C@H]1CCCCCCC(=O)O`: 133%.
Regarding `O=c1[nH]c(=O)n([C@H]2C[C@@H](O)[C@@H](CO)O2)cc1I`, the parasite growth remaining, % of DMSO control (lower = more inhibition) is 39.2%.
On the same count and under the same terms, next, `Cn1cc(-c2ccc3nnc(Sc4ccc5ncccc5c4)n3n2)cn1`: 86.3%; `Cc1ccc(NC(=O)Nc2cc(C(F)(F)F)ccc2F)cc1Nc1ccc2c(c1)NC(=O)C2=Cc1ccc[nH]1`: 14.1%; `O=c1[nH]nc(OCCCc2ccc(Cl)cc2)c(NCc2cccnc2)c1Br`: 6.08%.
For the compound `CC(O)=C(C#N)C(=O)Nc1ccc(C(F)(F)F)cc1`, the parasite growth remaining, % of DMSO control (lower = more inhibition) is 89.7%.
The same measure, in the same setting: next, `CC(C)Oc1cc(Nc2nc(N[C@@H](C)c3ccc(F)cn3)ncc2Cl)[nH]n1`: 10.8%; `CCOC(=O)[C@@H](N)CCC(=O)N[C@@H](CSCc1ccccc1)C(=O)N[C@@H](C(=O)OCC)c1ccccc1`: 86.5%; `COc1ccnc(CS(=O)c2nc3ccc(OC(F)F)cc3[nH]2)c1OC` (stereo not given): 95.8%.
Regarding `CCOC(=O)N1c2ccc(C(F)(F)F)cc2[C@@H](N(Cc2cc(C(F)(F)F)cc(C(F)(F)F)c2)C(=O)OC)C[C@H]1CC`, the parasite growth remaining, % of DMSO control (lower = more inhibition) came to 7.82%.
Same read-out and setting: the result for `O=C(CCCN1CCN(c2ccc(F)cc2)CC1)NC1c2ccccc2CSc2ccccc21` (stereo not given) reads 98.7%; that for `C[C@@H](O)[C@H]1C(=O)N2C(C(=O)OCOC(=O)C(C)(C)C)=C(SC3CN(C4=NCCS4)C3)[C@H](C)[C@H]12`, 99.9%; that for `Oc1cc(O)cc(C=Cc2ccc(O)c(O)c2)c1`, 76.7%.
The same measure, in the same setting: the result for `C#CCN(C)CC1=Cc2ccccc2Oc2ccccc21` reads 76.6%.
For the compound `COc1cc(F)c(C(C)C)cc1-c1ccc(C(F)(F)F)cc1CN1C(=O)O[C@H](c2cc(C(F)(F)F)cc(C(F)(F)F)c2)[C@@H]1C`, the parasite growth remaining, % of DMSO control (lower = more inhibition) stood at 9.07%.
The same measure, in the same setting: next, `O=C(Nc1ccc(OC(F)(F)F)cc1)c1sccc1NCc1ccnc2ccccc12`: 85.7%.
With `CCc1cccc(CC)c1NC(=O)N1Cc2[nH]nc(NC(=O)c3ccc(N4CCN(C)CC4)cc3)c2C1`, the parasite growth remaining, % of DMSO control (lower = more inhibition) is 82.8%.
Same read-out and setting: next, `NC[C@H]1O[C@H](O[C@@H]2[C@@H](O)[C@@H](O[C@H]3O[C@H](CO)[C@@H](O)[C@H](N)[C@@H]3O)[C@H](N)C[C@@H]2N)[C@H](O)[C@@H](O)[C@H]1O`: 100%; `C=CC[N+]1([C@H]2C[C@H]3[C@@H]4CC[C@H]5C[C@H](O)[C@@H](N6CCOCC6)C[C@]5(C)[C@@H]4CC[C@]3(C)[C@H]2OC(C)=O)CCCC1`: 41%; `COc1cc2nccc(Oc3ccc(NC(=O)Nc4cc(C)on4)c(Cl)c3)c2cc1OC`: 22.7%.
As to `c1ccc(CNc2nc(N3CCOc4ccccc43)nc3c2CCCC3)cc1`, the parasite growth remaining, % of DMSO control (lower = more inhibition) came to 70.4%.
Same read-out and setting: the result for `Clc1ccc(C2(c3ccc(-c4cn[nH]c4)cc3)CCNCC2)cc1` reads 9.74%; that for `CC=C1C2C=C(C)CC1(N)c1ccc(=O)[nH]c1C2` (stereo not given), 19.1%.
Same read-out and setting: next, `O=C(Nc1ccccc1)Nc1ccc(-c2ccc(C(=O)[C@H]3CCC[C@H]3C(=O)O)cc2)cc1`: 78.7%.
Same read-out and setting: next, `CC=C(C(=CC)c1ccc(O)cc1)c1ccc(O)cc1`: 94.2%; `COc1ccc(-c2cc(=O)c3c(O)cc(O[C@@H]4O[C@H](CO[C@@H]5O[C@@H](C)[C@H](O)[C@@H](O)[C@@H]5O)[C@@H](O)[C@H](O)[C@@H]4O)cc3o2)cc1O`: 28.6%.

The nature of the next assay: qHTS profiling of the MIPE4 collection as inhibitors of Plasmodium falciparum (DD2) proliferation (Rep 2) (AID 743346). Conditions: P. falciparum Dd2 in erythrocytes, SYBR Green DNA, 72 h; at 28.5 µM (top of the series) unless noted. Put shortly:
as §1
`O=[N+]([O-])c1ccc(Nc2ccccc2-c2ccccc2)c2nonc12`: the parasite growth, % of control (lower = inhibition) came to 46.7%.
As for `CCC(=C(CC)c1ccc(O)cc1)c1ccc(O)cc1`, the parasite growth, % of control (lower = inhibition) stood at 84.8%.
Still for that read-out and setting: next, `C=C1c2cccc(O)c2C(O)=C2C(=O)[C@@]3(O)C(O)=C(C(N)=O)C(=O)[C@@H](N(C)C)[C@@H]3[C@@H](O)[C@H]12`: 24.1%; `CC(=O)NCCC(=O)N[C@@H](CCC(N)=O)C(=O)N[C@@H](CO)C(=O)N[C@@H](CCC(N)=O)C(=O)N[C@@H](CCC(N)=O)C(=O)N[C@H](C(=O)N[C@@H](Cc1ccccc1)C(=O)N[C@]1(C)CCCCCCC=CCCC[C@@](C)(C(=O)N[C@@H](CCC(N)=O)C(=O)N[C@@H](CC(N)=O)C(N)=O)NC(=O)[C@H](CC(C)C)NC(=O)[C@H](CC(C)C)NC(=O)[C@@H](CCCNC(=N)N)NC(=O)[C@H](Cc2c[nH]c3ccccc23)NC(=O)[C@H](CC(C)C)NC(=O)[C@H](CC(N)=O)NC1=O)[C@H](C)O`: 28.5%.
Same read-out and setting: next, `CCC(c1ccc(O)cc1)C(CC)c1ccc(O)cc1` (stereo not given): 75%.
Still for that read-out and setting: next, `Cc1ccc2c(c1)c1c(n2CCc2ccc(C)nc2)CCN(C)C1`: 49.2%.
`CCCCC[C@H](O)C=C[C@H]1[C@H](O)CC(=O)[C@H]1CCCCCCC(=O)O`: the parasite growth, % of control (lower = inhibition) stood at 71.7%.
On the same count and under the same terms, next, `O=c1[nH]c(=O)n([C@H]2C[C@@H](O)[C@@H](CO)O2)cc1I`: 77.7%.
As for `Cn1cc(-c2ccc3nnc(Sc4ccc5ncccc5c4)n3n2)cn1`, the parasite growth, % of control (lower = inhibition) amounted to 42.5%.
Same read-out and setting: the result for `Cc1ccc(NC(=O)Nc2cc(C(F)(F)F)ccc2F)cc1Nc1ccc2c(c1)NC(=O)C2=Cc1ccc[nH]1` reads 21.7%.
Regarding `O=c1[nH]nc(OCCCc2ccc(Cl)cc2)c(NCc2cccnc2)c1Br`, the parasite growth, % of control (lower = inhibition) is 30.4%.
The same measure, in the same setting: the result for `CC(C)Oc1cc(Nc2nc(N[C@@H](C)c3ccc(F)cn3)ncc2Cl)[nH]n1` reads 23.2%.
On the same count and under the same terms, next, `CCC(=O)OCC(=O)[C@@]1(OC(=O)CC)[C@@H](C)C[C@@H]2[C@H]3CCC4=CC(=O)C=C[C@]4(C)[C@@]3(F)[C@@H](O)C[C@@]21C`: 39.1%; `CCOC(=O)[C@@H](N)CCC(=O)N[C@@H](CSCc1ccccc1)C(=O)N[C@@H](C(=O)OCC)c1ccccc1`: 163%; `COc1ccnc(CS(=O)c2nc3ccc(OC(F)F)cc3[nH]2)c1OC` (stereo not given): 99%.
On the same count and under the same terms, the result for `CCOC(=O)N1c2ccc(C(F)(F)F)cc2[C@@H](N(Cc2cc(C(F)(F)F)cc(C(F)(F)F)c2)C(=O)OC)C[C@H]1CC` reads 14.4%; that for `O=C(CCCN1CCN(c2ccc(F)cc2)CC1)NC1c2ccccc2CSc2ccccc21` (stereo not given), 80.9%; that for `C[C@@H](O)[C@H]1C(=O)N2C(C(=O)OCOC(=O)C(C)(C)C)=C(SC3CN(C4=NCCS4)C3)[C@H](C)[C@H]12`, 107%.
Take `C#CCN(C)CC1=Cc2ccccc2Oc2ccccc21`: the parasite growth, % of control (lower = inhibition) came to 63.1%.
On the same count and under the same terms, the result for `O=C(Nc1ccc(OC(F)(F)F)cc1)c1sccc1NCc1ccnc2ccccc12` reads 82.6%.
Same read-out and setting: next, `CCc1cccc(CC)c1NC(=O)N1Cc2[nH]nc(NC(=O)c3ccc(N4CCN(C)CC4)cc3)c2C1`: 21.6%.
Still for that read-out and setting: next, `NC[C@H]1O[C@H](O[C@@H]2[C@@H](O)[C@@H](O[C@H]3O[C@H](CO)[C@@H](O)[C@H](N)[C@@H]3O)[C@H](N)C[C@@H]2N)[C@H](O)[C@@H](O)[C@H]1O`: 80.6%.
`C=CC[N+]1([C@H]2C[C@H]3[C@@H]4CC[C@H]5C[C@H](O)[C@@H](N6CCOCC6)C[C@]5(C)[C@@H]4CC[C@]3(C)[C@H]2OC(C)=O)CCCC1`: the parasite growth, % of control (lower = inhibition) came to 21.1%.
As for `COc1cc2nccc(Oc3ccc(NC(=O)Nc4cc(C)on4)c(Cl)c3)c2cc1OC`, the parasite growth, % of control (lower = inhibition) is 27.3%.
Still for that read-out and setting: the result for `c1ccc(CNc2nc(N3CCOc4ccccc43)nc3c2CCCC3)cc1` reads 21.3%; that for `Clc1ccc(C2(c3ccc(-c4cn[nH]c4)cc3)CCNCC2)cc1`, 12.8%; that for `O=C(Nc1ccccc1)Nc1ccc(-c2ccc(C(=O)[C@H]3CCC[C@H]3C(=O)O)cc2)cc1`, 32%.
Turning to `CC=C(C(=CC)c1ccc(O)cc1)c1ccc(O)cc1`, the parasite growth, % of control (lower = inhibition) is 67.7%.
In the case of `COc1ccc(-c2cc(=O)c3c(O)cc(O[C@@H]4O[C@H](CO[C@@H]5O[C@@H](C)[C@H](O)[C@@H](O)[C@@H]5O)[C@@H](O)[C@H](O)[C@@H]4O)cc3o2)cc1O`, the parasite growth, % of control (lower = inhibition) worked out at 33.2%.
